Source: PubChem BioAssay (NCI)
The panel holds about 83,000 compounds, 20% with a hit somewhere; the sample as a whole holds those more often.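 Cell lines were cultured in 96-well plates, exposed to a single compound concentration, and assessed for percent growth 48 hours later.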 Unmarked numbers belong to inactive results. Calls of active or inactive are those of the source. How the source made its calls: active means growth percent below 10; inactive means the rest.

System: MDA-MB-231 breast
Assay: NCI-60 one-dose screen, 48 h (100 = growth as untreated, 0 = no growth, -100 = all killed)
Settings: 10 µM unless noted

| SMILES | growth |
| --- | --- |
| COc1cc2nc(Cl)nc(Nc3cccc(C4=Nc5c(N)nc(N)nc5NC(c5ccc6c(c5)OCO6)C4)c3)c2cc1OC (configuration not stated) | 79.9% |
| CC1(C)NCCC[C@]2(C)[C@H]3C/C(=N\O)C4[C@@H]5C[C@@](C)(CO)CC[C@]5(C)CC[C@@]4(C)[C@]3(C)CC[C@@H]12 (some centres not stated) | 93.7% |
| C#Cc1nc(/C=C/C(=O)c2nccn2C)cs1 | -64.7% (active) |
| COc1cc2nc(Cl)nc(Nc3cccc(C4=Nc5c(N)nc(N)nc5NC(c5ccc(Cl)cc5)C4)c3)c2cc1OC (configuration not stated) | 72.9% |
| CC(C)(C)c1ccc(C(=O)Nc2sc3c(c2C(N)=O)CCC(O)C3)cc1 (configuration not stated) | 65.6% |
| COc1ccc(-c2nc3cccc(O)c3c(=O)n2Cc2ccccc2)cc1COc1ccc(NC(C)=O)cc1 | 64.2% [3 µM] |
| N#Cc1cn(Cc2ccc(Cl)cc2Cl)c(C(=O)c2ccc(Br)cc2)c1N | 88.2% |
| O=C(CCn1c[n+](CC(=O)c2ccc(-c3ccccc3)cc2)c2ccccc21)Nc1cccc2cccnc12 | 49.6% |
| Cc1ccc(-c2nnc(SCc3ccc(O)c4ncccc34)o2)cc1 | 41.7% |
| Cc1ccc(S(=O)(=O)N(CC[C@@H]2C[C@H]2c2cc3ccccc3o2)S(=O)(=O)c2ccc(C)cc2)cc1 | 83.6% |
| COc1ccc(Cn2cc3c(c2-c2cc(OC)c(OC)c(OC)c2)CCc2c(CN4CCCC4)noc2-3)cc1 | 36.7% |
| Cc1nn(-c2ccccc2)c2ncnc(N/N=C/c3cccc(O)c3)c12 | 70.8% |
| COc1ccc(C2CC(c3ccc(Nc4nc(NCCO)nc(N5CCOCC5)n4)cc3)=Nc3c(N)nc(N)nc3N2)cc1 (configuration not stated) | 90.6% |
| O=C(CN1CCN(c2cc(=O)n(-c3ccccc3)c3ccccc23)CC1)Nc1ccc(F)cc1 | 63% |

System: RXF 393 renal
Assay: as above
Settings: 10 µM unless noted

| SMILES | growth |
| --- | --- |
| COc1cc2nc(Cl)nc(Nc3cccc(C4=Nc5c(N)nc(N)nc5NC(c5ccccc5)C4)c3)c2cc1OC (configuration not stated) | 84.5% |
| C#C[C@]1(O)CC[C@H]2[C@@H]3CC=C4c5sc(-c6ccc7c(c6)OCO7)nc5CC[C@]4(C)[C@H]3CC[C@@]21C | -49.3% (active) |
| CCO/C=N/C1=C(C#N)C(c2ccc(F)cc2)c2sc3c(C)cccc3c2O1 (configuration not stated) | 0.223% (active) |
| COc1ccc(/C=C(\C#N)C(=O)N2c3ccccc3Sc3ccc(SC)cc32)cc1F | 100% |
| NC(N)=Nc1ccc(Oc2cccc(Nc3ccc(Cl)c(C(F)(F)F)c3)c2)cc1 | 50% |
| COc1ccccc1-n1cc(C#N)c(N)c1C(=O)c1ccc(Br)cc1 | 85.8% |
| NC(N)=Nc1ccc(Oc2cccc(Nc3ccc(Br)c(C(F)(F)F)c3)c2)cc1 | 40.7% |
| Nc1nc(N)c2c(n1)NC(c1ccc(C(F)(F)F)cc1)CC(c1ccc(Nc3nc(NCCO)nc(N4CCOCC4)n3)cc1)=N2 (configuration not stated) | 67.9% |
| COc1ccccc1-n1cc(C#N)c(N)c1C(=O)c1ccc(C)cc1 | 76.6% |
| O=C(CCn1c[n+](CC(=O)c2ccc(F)cc2)c2ccccc21)Nc1cccc2cccnc12 | 92.7% |
| C#CCn1cccc1CNc1ccc(OC)cc1 | -32.3% (active) |
| NC(N)=Nc1ccc(Oc2cccc(Oc3ccc(Cl)c(C(F)(F)F)c3)c2)cn1 | 7.96% (active) |
| O=C(CCn1cc[n+](CC(=O)c2ccc(-c3ccccc3)cc2)c1)Nc1cccc2cccnc12 | 90.5% |
| C#C[C@]1(O)CC[C@H]2[C@@H]3CC=C4c5sc(-c6cccc(O)c6)nc5CC[C@]4(C)[C@H]3CC[C@@]21C | -68.5% (active) |
| C#C[C@]1(O)CC[C@H]2[C@@H]3CC=C4c5sc(-c6ccc(C)cc6)nc5CC[C@]4(C)[C@H]3CC[C@@]21C | -68.1% (active) |
| CCO/C=N/C1=C(C#N)C(c2ccc(OC)cc2)c2sc3c(CC)cccc3c2O1 (configuration not stated) | -21% (active) |
| O=C(CN1CCN(c2cc(=O)[nH]c3ccc(F)cc23)CC1)Nc1ccc(Cl)cc1 | -3.61% (active) |
| COc1cc2nc(Cl)nc(Nc3cccc(C4=Nc5c(N)nc(N)nc5NC(c5ccc6c(c5)OCO6)C4)c3)c2cc1OC (configuration not stated) | 56.1% |
| CC1(C)NCCC[C@]2(C)[C@H]3C/C(=N\O)C4[C@@H]5C[C@@](C)(CO)CC[C@]5(C)CC[C@@]4(C)[C@]3(C)CC[C@@H]12 (some centres not stated) | 91.5% |
| COc1cc2nc(Cl)nc(Nc3cccc(C4=Nc5c(N)nc(N)nc5NC(c5ccc(Cl)cc5)C4)c3)c2cc1OC (configuration not stated) | 73.6% |
| CC(C)(C)c1ccc(C(=O)Nc2sc3c(c2C(N)=O)CCC(O)C3)cc1 (configuration not stated) | 44.5% |
| COc1ccc(-c2nc3cccc(O)c3c(=O)n2Cc2ccccc2)cc1COc1ccc(NC(C)=O)cc1 | 52.6% [3 µM] |
| N#Cc1cn(Cc2ccc(Cl)cc2Cl)c(C(=O)c2ccc(Br)cc2)c1N | 95.8% |
| O=C(CCn1c[n+](CC(=O)c2ccc(-c3ccccc3)cc2)c2ccccc21)Nc1cccc2cccnc12 | 69.6% |
| Cc1ccc(S(=O)(=O)N(CC[C@@H]2C[C@H]2c2cc3ccccc3o2)S(=O)(=O)c2ccc(C)cc2)cc1 | 103% |
| Cc1nn(-c2ccccc2)c2ncnc(N/N=C/c3cccc(O)c3)c12 | 16.6% |
| COc1ccc(C2CC(c3ccc(Nc4nc(NCCO)nc(N5CCOCC5)n4)cc3)=Nc3c(N)nc(N)nc3N2)cc1 (configuration not stated) | 114% |
| O=C(CN1CCN(c2cc(=O)n(-c3ccccc3)c3ccccc23)CC1)Nc1ccc(F)cc1 | 71.9% |
